Screens: PubChem BioAssay, National Center for Advancing Translational Sciences (NCATS)
In the library only some 7.5% were active in any assay of this set; here they are far more common.
ELG1 genotoxic: inducers of genotoxicity in HEK293T ELG1-luciferase cells | 330,000 compounds, 1.3% hits | HEK293T ELG1-luciferase reporter, luminescence, 16 h | Potency, µM (series often up to 46 µM), hits mostly activators | AID 504466; further: nearly all actives have a fitted effect of over 60% in size
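Reporter readout depends on ELG1 protein level, which increases with genetic stress. After 16 hr compound exposure at 37 °C, luciferase activity was quantified using ONE-Glo.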
SMN2 splice enh: SMN2 splice variant enhancement; HEK293 SMN2-luciferase splicing reporter, luminescence, 30-36 h; Potency, µM (top dose mostly 46.1 µM), hits mostly activators; 210,000 compounds, 2.8% hits; further: nearly all actives have a fitted effect of over 55% in size
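HEK293 cells carry an SMN2 […]–luciferase reporter in which exon 7 inclusion puts luciferase in frame. Cells were plated 10-12 h before compound addition, then incubated 30-36 h at 37C. ONE-Glo luminescence was read; sodium butyrate at 4.5 mM final served as control.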
FLuc counter: inhibits or activates purified firefly luciferase, miR-21 counter-screen; P08659; purified FLuc, Km substrates, luminescence inhibition; Potency, µM (titrated, usually from 57.5 µM), usual class: inhibitors; 360,000 compounds, 6.9% hits; AID 588342; further: nearly all actives have a fitted effect of over 55% in size
Target sequence (P08659 whole entry, looked up): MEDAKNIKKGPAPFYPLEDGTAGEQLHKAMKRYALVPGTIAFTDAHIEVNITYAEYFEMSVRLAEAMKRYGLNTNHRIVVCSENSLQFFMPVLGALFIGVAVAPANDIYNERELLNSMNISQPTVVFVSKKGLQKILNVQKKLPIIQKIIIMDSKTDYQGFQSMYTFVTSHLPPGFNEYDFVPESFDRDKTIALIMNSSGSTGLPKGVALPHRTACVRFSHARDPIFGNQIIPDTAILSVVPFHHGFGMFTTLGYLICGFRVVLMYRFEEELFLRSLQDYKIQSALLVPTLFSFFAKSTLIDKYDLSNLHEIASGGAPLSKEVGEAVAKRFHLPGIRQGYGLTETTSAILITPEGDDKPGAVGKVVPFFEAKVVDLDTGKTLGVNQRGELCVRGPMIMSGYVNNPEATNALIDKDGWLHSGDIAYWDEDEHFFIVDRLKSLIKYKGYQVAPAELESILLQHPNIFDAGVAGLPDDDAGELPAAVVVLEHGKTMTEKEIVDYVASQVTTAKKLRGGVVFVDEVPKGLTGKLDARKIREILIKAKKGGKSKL
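Purified P. pyralis luciferase (10nM final) with 10uM D-luciferin and 10uM ATP (Km levels) in 50mM Tris acetate pH 7.5, 10mM Mg acetate, 0.01% Tween-20, 0.05% BSA; qHTS 6-point titration, ~60 µM downward; luminescence read.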
Rab9 prom act: activates the Rab9 promoter. Potency, µM (top dose mostly 9.22 µM), hits mostly activators. 320,000 compounds, 2.8% hits. Huh7 Rab9 promoter-luciferase reporter, luminescence, 24 h; further: nearly all actives have a fitted effect of over 60% in size
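Cell-based reporter: Huh7 stable for Rab9 promoter-driven luciferase, plated in reduced-serum medium with 10% FBS at 1500 cells/well, compound-treated 24 h at 37 °C, luminescence read after 10 min reagent.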
NPC1 promoter act: activates the NPC1 promoter. 320,000 compounds, 2.4% hits. Huh7 NPC1 promoter luciferase reporter, 24 h. Potency, µM (series often up to 9.22 µM), usual class: activators. AID 485313; further: nearly all actives have a fitted effect of over 60% in size
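Luciferase expression driven by the NPC1 promoter was measured in stably transfected Huh7 cells after a 24 h compound incubation, using a luciferase reagent and a luminescence read.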
A number is an active result. The call rests on the fitted dose curve; in most records, active means well fitted curve in the direction sought with a large enough effect; inconclusive means small, poorly fitted or top-dose-only effect, or another doubt; inactive means no such curve, though single readings can be large; an effect the other way counts as inactive or inconclusive.

For Cc1ccc(COC(=O)c2nn(-c3ccccc3)nc2N)cc1 the results were ELG1 genotoxic inactive, SMN2 splice enh inactive, FLuc counter inconclusive, Rab9 prom act inactive and NPC1 promoter act inactive.
`CC(=O)Nc1cccc(-c2cn3ccc(C)cc3n2)c1` gave ELG1 genotoxic inconclusive, FLuc counter 4.26µM, Rab9 prom act 1.58µM and NPC1 promoter act 3.16µM.
For O=C(COC(=O)COc1ccc(Cl)cc1)Nc1ccc2c(c1)OCCO2 the results were ELG1 genotoxic inactive, FLuc counter inactive, Rab9 prom act inactive and NPC1 promoter act inactive.
`CC(=O)c1cccc(NC(=O)c2cc(-n3cnnc3)ccc2Cl)c1` gave SMN2 splice enh inactive and FLuc counter inactive.
Screening O=C(c1cn(-c2ccccc2)nc1-c1ccc(Cl)cc1)N1CCOCC1 returned ELG1 genotoxic inactive, SMN2 splice enh inactive, FLuc counter inconclusive, Rab9 prom act inactive and NPC1 promoter act inactive.
`Cc1ccc(C)c(OCCOCCn2c(-c3ccc(Br)cc3)nc3ccccc3c2=O)c1C` gave SMN2 splice enh inactive and FLuc counter inactive.
Screening O=C(Nc1ccc2c(c1)OCCO2)c1cncc(Br)c1 returned ELG1 genotoxic inconclusive, SMN2 splice enh 10µM, FLuc counter 4.8µM, Rab9 prom act 1.4µM and NPC1 promoter act 3.5µM.
CCOc1ccc(NC(=O)c2ccc3c(=O)n4c(nc3c2)CCCCC4)cc1 was read as ELG1 genotoxic inactive, SMN2 splice enh inactive, FLuc counter inactive, Rab9 prom act inactive and NPC1 promoter act inactive.
CCN(CC)CCN(C(=O)c1ccc2ncsc2c1)c1nc2cc3c(cc2s1)OCO3 was read as ELG1 genotoxic 2.91µM, FLuc counter 9.53µM, Rab9 prom act inconclusive and NPC1 promoter act 0.708µM.
`O=C(Nc1ccccc1)Nc1cccc2ccccc12` gave ELG1 genotoxic inactive, FLuc counter inconclusive, Rab9 prom act inactive and NPC1 promoter act inactive.
Screening Cc1ccnc(NC(=O)c2ccc(S(=O)(=O)N3CCC(C)CC3)cc2)c1 returned ELG1 genotoxic 0.73µM, FLuc counter 6.7µM, Rab9 prom act inactive and NPC1 promoter act inactive.
`COc1ccc(/C=C2\SC(=S)N(C(C(=O)O)c3ccccc3)C2=O)c(OC)c1` (configuration not stated) gave ELG1 genotoxic inactive, FLuc counter 24µM, Rab9 prom act inactive and NPC1 promoter act inactive.
`O=C(Nc1cc(Cl)cc(Cl)c1)c1cc(S(=O)(=O)N2CCC3(CC2)OCCO3)ccc1F` gave FLuc counter inactive.
COc1cccc(CNC(=O)CSc2nc3ccccc3nc2Cc2ccc(C)cc2)c1OC was read as FLuc counter inactive.
For O=C(Nc1ccc2c(c1)OCCO2)c1c(F)cccc1F the results were ELG1 genotoxic 3.3µM, SMN2 splice enh 13µM, FLuc counter 6µM, Rab9 prom act 3.2µM and NPC1 promoter act 2.5µM.
`COc1ccc2nc(-n3c(O)c(C4=c5ccccc5=NC4=O)[nH]c3=S)sc2c1` gave ELG1 genotoxic inactive, SMN2 splice enh inactive, FLuc counter 10.7µM, Rab9 prom act inactive and NPC1 promoter act inactive.
COCCn1c(C)cc(C(=O)Cn2nc(C(=O)O)c3ccccc3c2=O)c1C was read as ELG1 genotoxic 8.2µM, SMN2 splice enh inactive, FLuc counter 1.2µM, Rab9 prom act inconclusive and NPC1 promoter act inactive.
Screening Cc1c(C(=O)OCCOc2ccccc2)[nH]c2c1C(=O)CCC2 returned ELG1 genotoxic inconclusive, SMN2 splice enh 3.55µM, FLuc counter 0.953µM, Rab9 prom act inconclusive and NPC1 promoter act 4.47µM.
For O=C(Nc1ccc(OC(F)(F)F)cc1)Nc1cccc([N+](=O)[O-])c1 the results were ELG1 genotoxic inactive, FLuc counter 24µM, Rab9 prom act inactive and NPC1 promoter act inactive.
Screening CC(C)CCNC(=O)/C=C/c1ccc(Br)cc1 returned ELG1 genotoxic inactive, SMN2 splice enh inactive, FLuc counter 13.5µM, Rab9 prom act inactive and NPC1 promoter act inactive.
`CSc1ccc(-c2nnn(CC(=O)Nc3sc4c(c3C#N)CCC(C(C)(C)C)C4)n2)cc1` (configuration not stated) gave SMN2 splice enh inactive and FLuc counter inactive.
For O=C(O)c1ccc2nc(-c3cc4cccc(O)c4oc3=O)[nH]c2c1 the results were FLuc counter 0.85µM, Rab9 prom act inactive and NPC1 promoter act inactive.
Cc1c(C(=O)N(C)C)sc2c1c(=O)n(-c1ccc(Cl)c(Cl)c1)c(=O)n2CC(=O)Nc1ccc(Br)cc1F was read as FLuc counter inactive.
`COc1ccccc1Oc1ccc2c(c1)C(=O)N(c1ccccc1)C2=O` gave ELG1 genotoxic inactive, SMN2 splice enh inactive, FLuc counter 9.5µM, Rab9 prom act inactive and NPC1 promoter act inactive.
Screening COC(=O)NC1CCC(NC(=O)OC)CC1 (configuration not stated) returned ELG1 genotoxic inactive, SMN2 splice enh inactive, FLuc counter inactive, Rab9 prom act inactive and NPC1 promoter act inactive.
For Cc1nnc(SCC(=O)Nc2sccc2C(N)=O)s1 the results were ELG1 genotoxic inactive, FLuc counter inactive, Rab9 prom act inactive and NPC1 promoter act inactive.
CCCCn1c(CNC(=O)c2ccc(OC)cc2)nnc1SCC(=O)Nc1ccc(OC)cc1 was read as SMN2 splice enh inactive and FLuc counter inactive.
`Cc1cc(C(=O)NN=Cc2ccc(OC(=O)c3ccco3)cc2)c(C)o1` gave ELG1 genotoxic inactive.
Screening COc1ccc(S(=O)(=O)N2CCCCCC2)cc1NC(=O)CCCOc1ccccc1 returned ELG1 genotoxic inactive, FLuc counter inactive, Rab9 prom act inactive and NPC1 promoter act inactive.
Screening O=C(COC(=O)c1ccccc1)Nc1ncc([N+](=O)[O-])s1 returned ELG1 genotoxic inactive.
`CCCCOc1ccccc1C1CC(=O)Nc2ccc3ccccc3c21` (configuration not stated) gave SMN2 splice enh inactive and FLuc counter inactive.
Cn1c(=NC(=O)c2ccco2)sc2ccccc21 was read as ELG1 genotoxic 4.1µM, SMN2 splice enh 4.5µM, FLuc counter 2.7µM, Rab9 prom act inconclusive and NPC1 promoter act inconclusive.
For C/C(=N\NC(=O)c1ccc2c(c1)OCO2)c1ccco1 the results were ELG1 genotoxic inactive, SMN2 splice enh 13µM, FLuc counter 9.5µM, Rab9 prom act 0.79µM and NPC1 promoter act inconclusive.
Screening Cc1ccc(C(=O)COC(=O)c2n[nH]c(=O)c3ccccc23)cc1 returned ELG1 genotoxic inactive, SMN2 splice enh inactive, FLuc counter 6µM, Rab9 prom act inactive and NPC1 promoter act inactive.
Screening Fc1ccccc1OCCSc1nnnn1-c1ccccc1 returned ELG1 genotoxic 10µM, SMN2 splice enh 3.2µM, FLuc counter 3µM, Rab9 prom act inconclusive and NPC1 promoter act 2.5µM.
Nc1ncnc2c1ncn2[C@@H]1O[C@H](COP(=O)(O)OP(=O)(O)OC[C@H]2OC(O)[C@H](O)[C@@H]2O)[C@@H](O)[C@H]1O (some centres not stated) was read as SMN2 splice enh inactive.
